The text below walks through data of PubChem BioAssay (NCATS).

A short description of test [1]: qHTS profiling of the MIPE4 collection as inhibitors of Plasmodium falciparum (3D7) proliferation (AID 743344).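 Further: scaled between DMSO vehicle wells and 0.29 µM artemisinin as full inhibition.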 Conditions: P. falciparum 3D7 in erythrocytes, SYBR Green DNA fluorescence, 72 h; at 28.5 µM unless noted. In outline: (§1)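 Parasite DNA was quantified by SYBR Green I fluorescence (ex 485, em 535 nm) after overnight lysis in saponin/Triton buffer at room temperature. Cultures at 0.3% parasitemia and 2.5% hematocrit were first exposed to compound for 72 h at 37 C; signals were normalised to artemisinin (0.29 uM) and vehicle wells.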
A general note: qHTS replaces the single test concentration by a dilution series.

Test [2] is described as follows: qHTS profiling of the MIPE4 collection as inhibitors of Plasmodium falciparum (DD2) proliferation (AID 743345). The following applies: P. falciparum Dd2 in erythrocytes, SYBR Green DNA, 72 h; at 28.5 µM unless noted. An outline of the steps: as §1
Test [3] is described as follows: qHTS profiling of the MIPE4 collection as inhibitors of Plasmodium falciparum (DD2) proliferation (Rep 2) (AID 743346). The following applies: P. falciparum Dd2 in erythrocytes, SYBR Green DNA, 72 h; at 28.5 µM unless noted. An outline of the steps: as §1
Test [4] is described as follows: qHTS profiling of the MIPE4 collection as inhibitors of Plasmodium falciparum (HB3) proliferation (AID 743347).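 Further: plate controls were DMSO vehicle wells for no effect and artemisinin wells for full effect.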 Conditions: P. falciparum HB3 in erythrocytes, SYBR Green DNA, 72 h; at 28.5 µM unless noted. In outline: as §1
A short description of test [5]: High-throughput drug toxicity screening in the BPDCN cell line Gen2.2 (AID 1224824).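 Further: cells exposed to compounds for 48 h before reading.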 Conditions: Gen2.2 BPDCN cells; at 45.8 µM (top of the series) unless noted. An outline of the steps:
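CellTiter-Glo luminescence after 48 h compound exposure of Gen2.2 cells; percent activity set with DMSO as 100% and bortezomib (9.2 uM final) as 0%. Cells seeded at 500 per well, RPMI + 10% FBS, 37 °C.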

The nature of test [6]: High-throughput drug toxicity screening in the BPDCN cell line Cal-1 (AID 1224825). Conditions: Cal-1 BPDCN cell viability, qHTS; at 45.8 µM (top of the series) unless noted. An outline of the steps:
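Viability of the BPDCN line Cal-1 is measured as ATP-based luminescence (CellTiter-Glo) following 48 h incubation with compounds. Percent activity uses DMSO-treated wells as 100% and 9.2 uM bortezomib as 0%.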

The nature of test [7]: qHTS assay for measurement of the activity of small molecule inhibitors on Zika virus induced Caspase-3 activity in human iPSC derived neural progenitor cells (hNPCs) (AID 1224857; active means well fitted curve in the direction sought with a large enough effect; an effect the other way counts as inactive or inconclusive; further: % of control where 0% means no effect; nearly all actives have a fitted effect of over 65% in size). An outline of the steps:
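Pretreat hNPCs with compound 1 h; infect ZIKV 2 FFU/cell; 6 h 37 C, 5% CO2; Caspase-Glo 3/7, 30 min RT; luminescence; normalize to no-virus and virus-only wells.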

Test [8] can be described thus: qHTS Screen of the MIPE 4.0 Collection Against Ewings Sarcoma (RDES) (AID 1259252; active means well fitted curve in the direction sought with a large enough effect; an effect the other way counts as inactive or inconclusive; further: nearly all actives have a fitted effect of over 35% in size; further: potency means the concentration at half of the fitted maximal effect). An outline of the steps:
(§2)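 Measured: ATP luminescence (CellTiter-Glo) 10 min after reagent addition, following 48 h drug treatment. Relative luciferase units converted to percent activity, with no-cell wells as full and DMSO wells as zero inhibition.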

Test [9] in a line: qHTS Screen of the MIPE 4.0 Collection Against Ewings Sarcoma (TC71) (AID 1259253; active means well fitted curve in the direction sought with a large enough effect; an effect the other way counts as inactive or inconclusive; further: potency means the concentration at half of the fitted maximal effect; nearly all actives have a fitted effect of over 40% in size). In outline:
as §2

Test [10] can be described thus: qHTS Screen of the MIPE 4.0 Collection Against Ewings Sarcoma (EW8) (AID 1259255; active means well fitted curve in the direction sought with a large enough effect; an effect the other way counts as inactive or inconclusive; further: potency means the concentration at half of the fitted maximal effect; nearly all actives have a fitted effect of over 35% in size). In outline: as §2
A short description of test [11]: qHTS assay to identify small molecule inhibitors of chordoma cells - UCH-1 (AID 1259355; active means well fitted curve in the direction sought with a large enough effect; an effect the other way counts as inactive or inconclusive; further: on the % scale 0 is the no-effect control and ±100 the full control effect; nearly all actives have a fitted effect of over 55% in size). An outline of the steps: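 A 48hr growth-inhibition format: each drug tested at 15 concentrations together with added auranofin, camptothecin, doxorubicin, rubitecan and topotecan, with cell viability quantified as CellTiter-Glo luminescence.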
Test [12] is described as follows: qHTS assay to identify small molecule inhibitors of chordoma cells - UCH-2 (AID 1259356; active means well fitted curve in the direction sought with a large enough effect; an effect the other way counts as inactive or inconclusive; further: on the % scale 0 is the no-effect control and ±100 the full control effect).

SMILES strings stand for the structures. Results filed as inconclusive are left out. The source made the active and inactive calls. Unless noted, how the calls were made is not given here.

In [1], `Cc1ccccc1C(=O)c1ccc(Nc2ccc(Br)cc2N)cc1Cl` yielded a parasite growth, % of DMSO control of 27.4%. Moreover, in [2], the parasite growth remaining, % of DMSO control (lower = more inhibition) was found to be 44.1%. For the same molecule, the parasite growth, % of control (lower = inhibition) in [3] stood at 40%. The molecule further came in with a growth, % of control in test [4] of 28.4%. The cell viability, % of control (lower = more cytotoxic) in test [5] was found to be 182%. Further, the viability (% of control) in [6] was 79.6%. Also, the Potency result in [7] was “inactive”. The Potency in test [8] is 23.5 µM (active); in [9] it was 16.6 µM (active); in test [10], 23.5 µM (active).
The molecule `CC(=O)O[C@]1(C(C)=O)CC[C@H]2[C@@H]3C=C(Cl)C4=CC(=O)[C@@H]5C[C@H]5[C@]4(C)[C@@H]3CC[C@@]21C` had a parasite growth, % of DMSO control in [1] of 21.6%. Further, the parasite growth remaining, % of DMSO control (lower = more inhibition) in [2] worked out at 22.5%. The parasite growth, % of control (lower = inhibition) in test [3] was 18.7%. Also, the cell viability, % of control (lower = more cytotoxic) in test [5] came out at 42.4%. Also, the viability (% of control) in [6] worked out at 18%. The Potency result in test [7] is “inactive”. Besides, the values for the Potency in test [8] and in [9] were 9.35 µM (active) and 13.2 µM (active), respectively.
`NC(=O)c1nnn(Cc2cc(Cl)c(C(=O)c3ccc(Cl)cc3)c(Cl)c2)c1N`: in test [1], the parasite growth, % of DMSO control was determined as 23.3%. Further, the parasite growth remaining, % of DMSO control (lower = more inhibition) in test [2] stood at 33.4%. In addition, the parasite growth, % of control (lower = inhibition) in test [3] worked out at 37%. Moreover, in [4], the growth, % of control was 6.97%. Moreover, the cell viability, % of control (lower = more cytotoxic) in [5] came out at 390%. For the same molecule, the viability (% of control) in test [6] was 45.1%. Also, the Potency entry in test [7] was “inactive”. For the same molecule, the Potency in [9] is 18.7 µM (active); in test [10], 26.4 µM (active).
In the case of `COc1cc(CNC(=O)CCCCC=CC(C)C)ccc1O`, the cell viability, % of control (lower = more cytotoxic) in test [5] came out at 145%. Further, the viability (% of control) in test [6] is 27.5%. The Potency result in test [7] was “inactive”. In addition, the Potency in test [8] was 5.9 µM (active); in [9], 16.6 µM (active); in [10] it was 6.62 µM (active).
Molecule `Cc1cc(NC(=O)Nc2ccc(N(C)C)cc2)c2cc(F)cc(F)c2n1` yielded a parasite growth, % of DMSO control in [1] of 9.65%. The same molecule gave a parasite growth remaining, % of DMSO control (lower = more inhibition) in [2] of 46%. Also, in test [3], the parasite growth, % of control (lower = inhibition) is 10.9%. In test [5], the cell viability, % of control (lower = more cytotoxic) stood at 149%. Further, the viability (% of control) in [6] was found to be 112%. Also, the Potency entry in [7] and in test [8] was “inactive” throughout. Moreover, the Potency in test [10] is 26.4 µM (active).
Take `CC(C)CN(C[C@@H](O)[C@H](Cc1ccccc1)NC(=O)O[C@H]1CO[C@H]2OCC[C@H]21)S(=O)(=O)c1ccc(N)cc1`: in [2], the parasite growth remaining, % of DMSO control (lower = more inhibition) came out at 19.4%. In addition, in test [3], the parasite growth, % of control (lower = inhibition) came to 101%. Further, the cell viability, % of control (lower = more cytotoxic) in test [5] was found to be 118%. Besides, the viability (% of control) in [6] came out at 117%. In addition, the Potency result in [7] is “inactive”. The Potency is 2.09 µM (active) in test [8], 3.72 µM (active) in [9] and 1.32 µM (active) in test [10]. For the same molecule, the molecule was called inactive in [11] and in test [12].
